The full data set covers some 7,900 targets. This sample favours those with a hit. About 0.6% of all pairs of compound and target were hits. Values without a mark were called inactive.
Key:
Assay in all cases: log2 fold change, soluble protein after heating vs DMSO (PISA); higher = thermal stabilisation; K562 cells, 10 uM, 30 min; active = over 0.2 and 3.5 SD of the protein, either way, in both replicates (recomputed)
[1] = compound: NC(=O)Nc1cc(-c2cccc(F)c2)sc1C(=O)N[C@H]1CCCNC1
Procedure, shortened: (§1)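 K562 cells at 2×10^6 cells/mL were given 10 μM compound for 30 min. Aliquots then went through 3 min of heating across 48°C-58°C, were pooled, and were extracted in PBS with 0.5% NP-40 at 4°C, and the supernatant after 21,000xg for 90 min was quantified by TMTpro 16plex LC-MS/MS with channel sums equalised. Thermal stability relative to control samples, from duplicates, is given as log2 fold change.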

[2] = compound: NC(=O)c1cnc(N[C@@H]2CCCC[C@@H]2N)nc1Nc1cccc(-n2nccn2)c1
Procedure, shortened: as §1

[3] = compound: NC1(c2ccc(-c3nc4ccn5c(=O)[nH]nc5c4cc3-c3ccccc3)cc2)CCC1
Procedure, shortened: as §1

[4] = compound: NCC(=O)Nc1ccc(-n2nc(C(F)(F)F)cc2-c2ccc3c(ccc4ccccc43)c2)cc1
Procedure, shortened: as §1

entinostat = compound: Nc1ccccc1NC(=O)c1ccc(CNC(=O)OCc2cccnc2)cc1 [entinostat]
Procedure, shortened: as §1

vorinostat = compound: O=C(CCCCCCC(=O)Nc1ccccc1)NO [vorinostat]
Procedure, shortened: as §1

citarinostat = compound: O=C(CCCCCCNC(=O)c1cnc(N(c2ccccc2)c2ccccc2Cl)nc1)NO [citarinostat]
Procedure, shortened: as §1

silmitasertib = compound: O=C(O)c1ccc2c(c1)nc(Nc1cccc(Cl)c1)c1ccncc12 [silmitasertib]
Procedure, shortened: as §1

[5] = compound: O=C1NC(=O)C(c2cnc3ccccn23)=C1c1cn2c3c(cc(F)cc13)CN(C(=O)N1CCCCC1)CC2
Procedure, shortened: as §1

[6] = compound: c1cc(OCCN2CCCCC2)cc(-c2n[nH]c3ccc(-c4nnc[nH]4)cc23)c1
Procedure, shortened: as §1

entospletinib = compound: c1cn2cc(-c3ccc4cn[nH]c4c3)nc(Nc3ccc(N4CCOCC4)cc3)c2n1 [entospletinib]
Procedure, shortened: as §1

Chain of UniProt Q96G23 (Q96G23 whole entry, looked up): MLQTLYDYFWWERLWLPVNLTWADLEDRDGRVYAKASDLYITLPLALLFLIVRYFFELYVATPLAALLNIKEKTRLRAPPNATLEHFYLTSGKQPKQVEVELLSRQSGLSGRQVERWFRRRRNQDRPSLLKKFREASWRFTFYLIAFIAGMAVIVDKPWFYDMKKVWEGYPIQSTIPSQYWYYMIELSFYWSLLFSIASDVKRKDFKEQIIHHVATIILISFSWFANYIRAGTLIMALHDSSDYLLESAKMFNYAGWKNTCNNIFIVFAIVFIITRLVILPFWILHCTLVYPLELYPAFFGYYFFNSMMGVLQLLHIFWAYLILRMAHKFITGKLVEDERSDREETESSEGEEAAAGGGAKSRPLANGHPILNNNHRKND
Chain of UniProt P10606 (P10606 whole entry, looked up): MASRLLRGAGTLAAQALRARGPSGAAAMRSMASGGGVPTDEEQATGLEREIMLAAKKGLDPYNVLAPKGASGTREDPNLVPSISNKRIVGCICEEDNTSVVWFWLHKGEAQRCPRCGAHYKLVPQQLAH
Chain of UniProt O75390 (O75390 whole entry, looked up): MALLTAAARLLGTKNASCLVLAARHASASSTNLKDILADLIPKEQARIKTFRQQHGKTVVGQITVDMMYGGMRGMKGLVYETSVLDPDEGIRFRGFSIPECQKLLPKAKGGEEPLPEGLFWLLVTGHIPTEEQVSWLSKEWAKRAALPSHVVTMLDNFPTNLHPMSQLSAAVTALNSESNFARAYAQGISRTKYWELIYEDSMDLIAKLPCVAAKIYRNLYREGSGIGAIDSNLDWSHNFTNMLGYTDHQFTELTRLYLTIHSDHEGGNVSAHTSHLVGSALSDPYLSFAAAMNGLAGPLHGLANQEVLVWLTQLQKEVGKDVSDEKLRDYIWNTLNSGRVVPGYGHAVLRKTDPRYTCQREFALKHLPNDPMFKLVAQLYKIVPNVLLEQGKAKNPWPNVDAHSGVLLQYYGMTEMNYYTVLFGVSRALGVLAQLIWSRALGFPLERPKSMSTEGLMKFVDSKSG
Chain of UniProt P46108 (P46108 whole entry, looked up): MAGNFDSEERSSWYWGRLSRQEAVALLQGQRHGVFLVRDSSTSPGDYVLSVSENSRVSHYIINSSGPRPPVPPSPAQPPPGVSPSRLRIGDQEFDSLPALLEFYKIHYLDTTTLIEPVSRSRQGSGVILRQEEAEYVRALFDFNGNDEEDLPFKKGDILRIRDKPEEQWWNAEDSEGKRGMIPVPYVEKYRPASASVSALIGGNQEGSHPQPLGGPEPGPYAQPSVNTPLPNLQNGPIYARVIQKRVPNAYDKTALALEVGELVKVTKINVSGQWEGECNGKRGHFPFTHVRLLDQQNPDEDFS
Chain of UniProt O60563 (O60563 whole entry, looked up): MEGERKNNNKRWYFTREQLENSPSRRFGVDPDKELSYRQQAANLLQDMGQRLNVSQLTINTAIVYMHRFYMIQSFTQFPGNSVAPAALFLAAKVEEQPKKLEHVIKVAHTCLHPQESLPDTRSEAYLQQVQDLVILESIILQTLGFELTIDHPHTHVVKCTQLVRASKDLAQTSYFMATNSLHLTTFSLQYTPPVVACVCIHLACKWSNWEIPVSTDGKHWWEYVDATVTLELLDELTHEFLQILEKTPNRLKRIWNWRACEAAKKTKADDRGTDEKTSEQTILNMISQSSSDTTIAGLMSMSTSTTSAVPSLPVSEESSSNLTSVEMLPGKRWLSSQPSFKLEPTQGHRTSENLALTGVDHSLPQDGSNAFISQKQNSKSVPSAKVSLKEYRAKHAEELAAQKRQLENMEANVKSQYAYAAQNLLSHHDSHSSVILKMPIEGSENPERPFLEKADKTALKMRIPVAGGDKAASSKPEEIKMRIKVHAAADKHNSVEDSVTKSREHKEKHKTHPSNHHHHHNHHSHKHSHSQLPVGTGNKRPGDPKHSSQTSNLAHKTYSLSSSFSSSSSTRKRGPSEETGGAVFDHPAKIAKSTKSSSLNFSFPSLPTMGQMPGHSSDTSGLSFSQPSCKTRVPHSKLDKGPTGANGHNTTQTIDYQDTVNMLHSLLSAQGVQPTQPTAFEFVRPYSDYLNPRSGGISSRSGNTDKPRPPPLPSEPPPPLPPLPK
Chain of UniProt Q96G28 (Q96G28 whole entry, looked up): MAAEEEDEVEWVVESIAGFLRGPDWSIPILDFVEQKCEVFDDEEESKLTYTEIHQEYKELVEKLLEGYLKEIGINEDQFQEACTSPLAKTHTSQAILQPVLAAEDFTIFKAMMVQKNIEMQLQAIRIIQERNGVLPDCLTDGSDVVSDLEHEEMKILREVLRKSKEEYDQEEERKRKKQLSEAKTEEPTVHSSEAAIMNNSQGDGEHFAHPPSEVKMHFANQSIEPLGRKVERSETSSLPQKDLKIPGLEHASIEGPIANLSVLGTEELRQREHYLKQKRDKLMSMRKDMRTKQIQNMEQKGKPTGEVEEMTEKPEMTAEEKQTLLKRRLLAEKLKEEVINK
Chain of UniProt Q8N4Q1 (Q8N4Q1 whole entry, looked up): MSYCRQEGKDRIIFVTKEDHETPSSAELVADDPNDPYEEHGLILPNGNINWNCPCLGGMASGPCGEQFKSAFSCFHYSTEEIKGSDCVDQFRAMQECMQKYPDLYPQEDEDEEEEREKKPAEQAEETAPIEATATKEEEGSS
Chain of UniProt O75909 (O75909 whole entry, looked up): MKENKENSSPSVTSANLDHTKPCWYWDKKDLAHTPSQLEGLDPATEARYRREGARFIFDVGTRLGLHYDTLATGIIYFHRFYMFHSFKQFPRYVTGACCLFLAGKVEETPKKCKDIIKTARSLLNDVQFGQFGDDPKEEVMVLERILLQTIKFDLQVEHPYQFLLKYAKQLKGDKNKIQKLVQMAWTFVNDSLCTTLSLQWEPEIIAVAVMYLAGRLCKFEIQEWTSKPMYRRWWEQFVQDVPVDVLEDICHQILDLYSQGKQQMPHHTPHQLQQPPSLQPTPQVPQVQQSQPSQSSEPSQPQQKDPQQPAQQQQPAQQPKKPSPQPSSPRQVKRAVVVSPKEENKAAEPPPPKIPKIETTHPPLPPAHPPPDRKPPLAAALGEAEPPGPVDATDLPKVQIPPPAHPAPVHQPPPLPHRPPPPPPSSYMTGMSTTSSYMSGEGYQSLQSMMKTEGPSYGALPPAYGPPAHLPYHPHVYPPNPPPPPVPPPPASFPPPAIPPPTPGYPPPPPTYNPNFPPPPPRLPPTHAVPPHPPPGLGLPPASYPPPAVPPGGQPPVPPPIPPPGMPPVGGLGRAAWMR
Chain of UniProt P05937 (P05937 whole entry, looked up): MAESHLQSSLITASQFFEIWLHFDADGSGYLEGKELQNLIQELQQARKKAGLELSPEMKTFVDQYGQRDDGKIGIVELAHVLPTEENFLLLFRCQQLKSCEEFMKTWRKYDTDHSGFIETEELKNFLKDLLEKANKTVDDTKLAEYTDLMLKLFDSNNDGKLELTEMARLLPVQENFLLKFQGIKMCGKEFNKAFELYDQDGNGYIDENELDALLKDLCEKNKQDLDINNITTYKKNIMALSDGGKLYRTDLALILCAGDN
Chain of UniProt Q96SZ6 (Q96SZ6 whole entry, looked up): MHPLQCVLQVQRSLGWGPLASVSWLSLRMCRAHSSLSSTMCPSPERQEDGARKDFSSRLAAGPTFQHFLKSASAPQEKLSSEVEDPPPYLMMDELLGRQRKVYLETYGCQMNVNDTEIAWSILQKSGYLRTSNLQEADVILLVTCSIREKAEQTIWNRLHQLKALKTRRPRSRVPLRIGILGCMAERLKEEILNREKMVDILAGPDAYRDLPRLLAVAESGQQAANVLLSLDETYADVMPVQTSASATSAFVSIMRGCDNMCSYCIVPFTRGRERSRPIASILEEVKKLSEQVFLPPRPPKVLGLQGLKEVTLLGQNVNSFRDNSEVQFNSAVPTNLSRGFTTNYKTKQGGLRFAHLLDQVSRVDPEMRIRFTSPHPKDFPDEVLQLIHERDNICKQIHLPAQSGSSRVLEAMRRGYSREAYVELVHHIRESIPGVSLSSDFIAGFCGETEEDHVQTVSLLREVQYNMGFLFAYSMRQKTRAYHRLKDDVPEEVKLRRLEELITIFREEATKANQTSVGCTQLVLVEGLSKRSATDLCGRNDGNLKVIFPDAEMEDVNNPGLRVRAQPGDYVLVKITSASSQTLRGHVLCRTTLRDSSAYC
Chain of UniProt P46109 (P46109 whole entry, looked up): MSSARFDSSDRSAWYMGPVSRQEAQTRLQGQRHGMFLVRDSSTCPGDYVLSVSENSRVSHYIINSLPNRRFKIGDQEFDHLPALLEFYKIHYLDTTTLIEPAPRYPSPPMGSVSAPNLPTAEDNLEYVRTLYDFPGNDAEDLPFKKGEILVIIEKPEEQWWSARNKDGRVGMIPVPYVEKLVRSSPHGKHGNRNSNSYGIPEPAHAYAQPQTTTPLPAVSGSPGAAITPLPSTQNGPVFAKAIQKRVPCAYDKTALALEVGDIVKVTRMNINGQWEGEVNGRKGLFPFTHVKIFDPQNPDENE
Chain of UniProt Q00536 (Q00536 whole entry, looked up): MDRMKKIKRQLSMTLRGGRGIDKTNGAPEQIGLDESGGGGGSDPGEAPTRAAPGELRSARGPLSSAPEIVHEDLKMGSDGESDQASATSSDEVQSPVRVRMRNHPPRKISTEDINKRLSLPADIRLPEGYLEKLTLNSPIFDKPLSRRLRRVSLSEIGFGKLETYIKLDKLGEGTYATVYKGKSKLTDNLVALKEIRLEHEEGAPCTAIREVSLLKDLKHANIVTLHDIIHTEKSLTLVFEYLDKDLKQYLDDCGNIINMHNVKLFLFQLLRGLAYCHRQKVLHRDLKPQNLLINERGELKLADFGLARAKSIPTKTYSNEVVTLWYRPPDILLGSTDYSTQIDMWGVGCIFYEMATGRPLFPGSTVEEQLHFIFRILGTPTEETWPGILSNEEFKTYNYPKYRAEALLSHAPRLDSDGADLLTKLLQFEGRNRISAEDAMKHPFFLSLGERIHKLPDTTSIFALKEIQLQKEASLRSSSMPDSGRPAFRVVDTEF

Row | Target | log2 fold change [1] | log2 fold change [2] | log2 fold change [3] | log2 fold change [4] | log2 fold change (entinostat) | log2 fold change (vorinostat) | log2 fold change (citarinostat) | log2 fold change (silmitasertib) | log2 fold change [5] | log2 fold change [6] | log2 fold change (entospletinib)
1 | CS (UniProt O75390) | -0.024 | -0.087 | -0.187 | 0.007 | 0.001 | 0.064 | 0.012 | -0.039 | 0.003 | -0.068 | 0.005
2 | COX5B (UniProt P10606) | 0.041 | 0.031 | 0.053 | -0.015 | -0.006 | -0.151 | 0.02 | -0.04 | -0.131 | 0.034 | 0.005
3 | CFAP36 isoform 2 (UniProt Q96G28) | 0.027 | -0.1 | -0.095 | -0.152 | 0.023 | -0.014 | -0.022 | 0.131 | -0.025 | 0.065 | 0.116
4 | CHCHD4 isoform 2 (UniProt Q8N4Q1) | 0.335 | 0.06 | -0.007 | 0.084 | 0.339 | 0.442 | -0.013 | 0.038 | 0.123 | 0.027 | 0.036
5 | CCNT1 (UniProt O60563) | -0.027 | -0.03 | -0.021 | -0.02 | 0.034 | 0.176 | 0.053 | 0 | 0.047 | -0.094 | 0.038
6 | CDK16 isoform 2 (UniProt Q00536) | -0.07 | -0.091 | -0.104 | -0.061 | -0.041 | -0.044 | 0.061 | 0.201 | 0.845 (active) | -0.006 | -0.022
7 | CRK (UniProt P46108) | -0.81 (active) | 0.004 | -0.063 | -0.011 | 0.026 | -0.002 | 0.061 | 0.062 | -0.016 | -0.016 | -0.022
8 | CERS2 (UniProt Q96G23) | -0.015 | 0 | -0.103 | -0.019 | 0.04 | 0.057 | 0.035 | -0.018 | 0.027 | -0.087 | -0.018
9 | CRKL (UniProt P46109) | -1.11 (active) | -0.019 | -0.015 | -0.005 | 0.004 | 0.023 | 0.005 | 0.066 | -0.031 | -0.064 | 0.014
10 | CSNK1A1 (UniProt P48729) | -0.067 | -0.001 | 0.031 | 0.019 | 0.023 | -0.087 | 0.016 | 0.048 | 0.243 | -0.084 | 0.009
11 | CHD4 isoform 2 (UniProt Q14839) | -0.043 | -0.07 | -0.122 | -0.039 | 0.022 | 0.049 | 0.063 | 0.099 | -0.023 | -0.069 | 0.007
12 | CDK5RAP1 (UniProt Q96SZ6) | -0.107 | 0.047 | -0.114 | 0.199 | -0.008 | -0.089 | -0.055 | 0.06 | -0.023 | -0.031 | 0.03
13 | CCNK isoform 4 (UniProt O75909) | -0.053 | -0.104 | 0.044 | -0.091 | -0.044 | -0.021 | -0.007 | -0.046 | 0.006 | -0.305 (active) | 0.037
14 | CALB1 (UniProt P05937) | -0.029 | -0.014 | -0.161 | -0.041 | 0.022 | -0.027 | 0.062 | 0.006 | 0.016 | -0.035 | -0.016
